# Screening data as filed in PubChem BioAssay.
# Rows were chosen to be rich in hits. Some 2.4% of all compounds tested hit in one or more screens of this group.
# Rango release inh: qHTS Assay for Inhibitors of RanGTP induced Rango (Ran-regulated importin-beta cargo) - Importin beta complex dissociation | Biochemical FRET Rango-importin beta, RanGTP-induced dissociation | 0.071% of 340,000 active | Snurportin-1 (Homo sapiens) + GTP-binding nuclear protein Ran (Homo sapiens) + Importin … | Potency, µM (series often up to 46.1 µM); calls by dose curve; further: nearly all actives have a fitted effect of over 45% in size
#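 Rango (0.1 uM)–importin beta (0.25 uM) complex; RanGTP-RCC1 trigger; 45 min RT; CFP/YFP FRET read.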
# TDP1 inh: qHTS Assay for Inhibitors of Tyrosyl-DNA Phosphodiesterase (TDP1); Tyrosyl-DNA phosphodiesterase 1 (Homo sapiens), Q9NUW8; recombinant TDP1, AlphaScreen DNA substrate cleavage; Potency, µM (top dose mostly 130 µM), usual class: inhibitors; 0.28% of 350,000 active; AID 485290, 2010; further: nearly all actives have a fitted effect of over 40% in size
#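 Compounds were preincubated with Tdp1 (1 nM final) for 15 min at room temperature before substrate (15 nM final) started a 5 min reaction; beads (10 ug/ml final) were then added for 10 min before AlphaScreen detection.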
# Rango complex inh: qHTS Assay for Inhibitors of Rango (Ran-regulated importin-beta cargo) - Importin beta complex formation; Rango CFP/YFP FRET sensor + importin beta, 45 min; Potency, µM (top dose mostly 92.2 µM); 0.031% of 340,000 active; calls by dose curve; further: nearly all actives have a fitted effect of over 15% in size
#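 FRET biosensor (snurportin 1 IBB flanked by EYFP and cerulean), 50 nM, with compound 5 min, then 0.125 microM importin beta in PBS, 1 mM DTT, 0.02% Tween-20, 0.1% BSA. CFP/YFP ratio read after 45 min at room temperature; pre-read flags interference.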
# PTAP TSG101 blk: qHTS Assay for Iinhibitors of HIV-1 Budding by Blocking the Interaction of PTAP/TSG101 | Potency, µM (doses to about 115 µM), hits mostly inhibitors | 340,000 tested, under 10 active | Fluorescence polarization, FITC-PTAP peptide / Tsg101 binding; active means well fitted inhibition curve with a large enough effect in the main read-out, with a control signal flat, not every such curve was filed as active; inconclusive means small, poorly fitted or top-dose-only effect, or effect the other way, or a change in a side signal; inactive means no such curve, though single readings can be large or run the other way
# Target sequence (Q99816 whole entry, looked up): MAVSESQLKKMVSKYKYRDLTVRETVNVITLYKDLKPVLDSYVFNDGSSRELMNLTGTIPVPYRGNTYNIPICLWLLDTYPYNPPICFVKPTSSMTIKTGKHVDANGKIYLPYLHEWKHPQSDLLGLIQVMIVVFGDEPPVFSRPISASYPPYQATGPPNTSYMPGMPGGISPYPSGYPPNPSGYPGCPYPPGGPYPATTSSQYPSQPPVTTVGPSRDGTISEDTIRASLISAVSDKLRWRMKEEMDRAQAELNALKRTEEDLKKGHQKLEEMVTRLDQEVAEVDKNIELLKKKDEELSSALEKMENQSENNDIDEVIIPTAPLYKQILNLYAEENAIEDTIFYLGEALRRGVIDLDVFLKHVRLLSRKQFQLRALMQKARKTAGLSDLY
#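 Fluorescence anisotropy tracks displacement of a FITC-tagged PTAP peptide (50 nM) from the Tsg101 binding domain (10 uM), following a 20 min room-temperature incubation at pH 7.5.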
# ClpP mod: qHTS Assay for Activators of ClpP | purified B. subtilis ClpP, FRET peptide cleavage, 20 min | Potency, µM (series often up to 57.5 µM) | 1.9% of 340,000 active | AID 651965, 2013; active means well fitted falling curve with a large enough effect; inconclusive means small, poorly fitted or top-dose-only effect; inactive means no such curve, though single readings can be large or run the other way; further: the source files actives as falling curves though it sought activators and does not explain the sign; nearly all actives have a fitted effect of over 65% in size
# Target sequence (P80244 whole entry, looked up): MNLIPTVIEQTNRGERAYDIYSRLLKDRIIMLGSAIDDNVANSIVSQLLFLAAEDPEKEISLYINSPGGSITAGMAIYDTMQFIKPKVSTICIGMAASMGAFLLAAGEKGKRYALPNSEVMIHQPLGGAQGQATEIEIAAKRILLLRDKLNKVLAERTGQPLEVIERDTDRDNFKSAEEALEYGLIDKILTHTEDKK
#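 FRET quenching reversal measured ClpP activation: 10 microg/mL B. subtilis ClpP at pH 8 with the FRET-FV decapeptide, read at 430 nm after 320 nm excitation. The 20-min minus 0-min signal was scaled between DMSO/no-enzyme wells and ADEP (5.8 microM final).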
# 12-LOX inh: Primary qHTS assay for inhibitors of human arachidonate 12S-lipoxygenase (ALOX12): Round 2. AID 1671190, 2021. 1.1% of 580,000 active. Potency, µM (series often up to 108 µM), hits mostly inhibitors. purified 12hLO, xylenol orange hydroperoxide absorbance
#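 Hydroperoxide product was detected by ferrous iron/xylenol orange as the 573 to 405 nm absorbance ratio. Arachidonic acid at 40 uM (final) was turned over for 30 min at room temperature by 150 nM human 12hLO, pH 7.0 Hepes buffer, after 15 min compound preincubation.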
# ClpP validation: qHTS Assay for Activators of ClpP: Hit Validation of Inhibitors; shares compounds with ClpP mod; purified B. subtilis ClpP, FRET-FV substrate cleavage, 20 min; Potency, µM (highest dose often 57.5 µM), most hits filed as inhibitors; 40% of 470 active; further: nearly all actives have a fitted effect of over 70% in size
# Hits are given with their value; n = inactive; u = inconclusive; x = no result shown; [ ] = another dose, or the depositor's remark. Unless noted, the call rests on the fitted dose curve; in most records, active means well fitted curve in the direction sought with a large enough effect; inconclusive means small, poorly fitted or top-dose-only effect, or another doubt; inactive means no such curve, though single readings can be large; an effect the other way counts as inactive or inconclusive.
SMILES,Rango release inh,TDP1 inh,Rango complex inh,PTAP TSG101 blk,ClpP mod,12-LOX inh,ClpP validation
Cc1ccc(CCNC(=O)Cn2c(-c3cccs3)cc3ccccc32)cc1,x,n,x,x,n,n,x
COc1ccccc1N(CC(=O)Nc1ccc2c(c1)OCCO2)S(=O)(=O)c1ccc(C)cc1,n,n,n,n,5.01µM,n,n
Cc1ccc(C(C)(C)C)cc1S(=O)(=O)NC(=O)c1ccccc1,n,n,u,n,x,n,x
CC(C(=O)NC1CC1)S(=O)(=O)Cc1cc(Cl)c2c(c1)OCO2 (configuration not stated),x,x,x,x,x,n,x
CCc1cc(=O)oc2cc(OCc3nc(-c4cccc(Cl)c4)no3)ccc12,x,x,x,x,x,n,x
CCN(Cc1nc(-c2cccc(C)c2)no1)C(=O)c1ccc2c(c1)OCO2,n,n[0.0935 µM],n,n,8.91µM,n,n
COCC(=O)N[C@@H]1C[C@H](Cn2cc(CN3CCS(=O)(=O)CC3)nn2)[C@@H](O)[C@H]1O,x,x,x,x,x,n,x
O=C(NCCc1cccnc1)c1ccc(F)cc1,x,x,x,x,x,n,x
CCc1ccc2[nH]c(C(=O)Nc3ccc(C)c(F)c3)cc2c1,n,x,n,n,n,n,n
Cc1ccc(NC(=O)NCC(O)c2ccc(F)c(F)c2)cc1C (configuration not stated),x,x,x,x,x,n,x
COc1nc(C)ccc1-c1noc(-c2cccs2)n1,n,n,n,n,x,n,x
CCCC(=O)NC(=S)Nc1cccc(Cl)c1N1CCCCC1,n,n,n,n,n,u,x
COc1ccccc1N(CC(=O)Nc1ccc2c(c1)OCCO2)S(C)(=O)=O,n,n,n,n,n,n,x
CC(=O)Oc1ccccc1/C=C/c1nc2ccccc2c(=O)o1,n,x,n,n,x,u,x
Cc1cccc(NS(=O)(=O)c2cccc(C(=O)NCC(c3ccco3)N3CCCCC3)c2)c1 (configuration not stated),n,x,n,n,3.16µM,n,n
CC1=C(c2ccc(C)c(C)c2)S(=O)(=O)N(Cc2ccc(C(=O)NCc3cccc(C)c3)cc2)C1=O,x,n,x,x,10µM,n,15.3µM
Cc1cccc(-c2cc(Nc3ccc(SC#N)cc3)nc(C)n2)c1,x,x,x,x,x,n,x
CCCCCc1cc(=O)oc2c(C(CCN3CCCC3)c3ccc(N(C)C)cc3)c(OC)cc(OC)c12 (configuration not stated),n,n,n,n,n,n,n
COc1ccccc1C1C2CCCCC2(O)CCN1CC(=O)Nc1ccccc1 (configuration not stated),n,n,n,n,n,n,x
CCN(C(=O)Cn1c(=O)c2c(ncn2CCOC)n(Cc2ccccc2)c1=O)c1ccccc1,x,x,x,x,x,n,x
Cc1ccccc1NC(=O)c1cc2sccc2n1Cc1ccc(F)cc1,x,n,x,x,n,n,u
COc1cc2ccccc2cc1C(=O)O,n,n,n,n,u,n,x
CC1CCN(S(=O)(=O)c2ccc3c(c2)CCN3C(=O)Nc2cccc(Br)c2)CC1,x,n,x,x,n,n,u
O=S(=O)(c1ccc2c(Cl)cccc2c1)N1CCN(c2nc(-c3cccs3)nc3ccccc23)CC1,x,n,x,x,4.47µM,x,21.7µM
COc1ccc(NC(=O)c2ccco2)cc1NC(=O)COc1cc(C)ccc1C(C)C,x,n,x,x,n,n,n
SMILES,Rango release inh,TDP1 inh,Rango complex inh,PTAP TSG101 blk,ClpP mod,12-LOX inh,ClpP validation
NC(=S)Nc1cc2ccccc2c2ccccc12,n,n,n,n,n,u,n
COc1ccccc1OCCNC(=O)c1ccc2c(c1)OCCO2,n,n,n,n,7.94µM,n,n
O=S(=O)(c1ccc2c(c1)CCCC2)N1CCN(c2nc(-c3cccs3)nc3ccccc23)CC1,x,n,x,x,8.91µM,x,24.3µM
Cc1ccc(-c2cn3cccnc3n2)cc1NC(=O)c1ccc(Br)o1,n,n,n,n,n,n,x
c1cncc(C2Nc3ccccc3-c3nc4ccccc4n32)c1 (configuration not stated),n,n,n,n,3.16µM,n,27.3µM
CN(Cc1ccccc1)c1cc2c(c3c1ccn3C)C1CCC2C1 (configuration not stated),x,x,x,x,n,u,x
CNC(=O)[C@@H]1CN(C(=O)CCCc2c[nH]c3ccccc23)C[C@H]1c1n[nH]c(C)n1,x,x,x,x,x,n,x
CC1Oc2ccc(NC(=O)Cc3ccc(F)cc3)cc2CN(Cc2ccc(Cl)cc2)C1=O (configuration not stated),x,x,x,x,x,n,x
CCNc1ccc(C(=O)OCC(=O)N2CCCC2)cc1[N+](=O)[O-],n,n,n,n,n,n,n
COCCCNC(=O)/C(C#N)=C/c1c(N2CCN(C)CC2)nc2c(C)cccn2c1=O,u,x,u,n,n,n,x
CCc1ccccc1NC(=O)COC(=O)c1ccc2ccccc2n1,x,x,x,x,x,n,x
Cc1cccc(C(=O)Nc2sc(C)c(C)c2C#N)c1,x,x,x,x,x,n,x
COc1ccc(-c2noc(-c3cccn3CC(=O)Nc3ccccc3C(C)C)n2)cc1F,x,x,x,x,x,n,x
CCN(CC(=O)Nc1c(F)cccc1F)C(=O)c1ccc(C2SCCS2)cc1,n,x,n,n,n,n,n
COc1ccc(-c2nnc(-c3ccc(OCC(C)C)cc3)o2)cc1,n,n,n,n,7.94µM,n,19.3µM
c1cncc(-c2nnc(-c3cccs3)o2)c1,n,n,n,n,8.91µM,n,19.3µM
COc1ccc(-c2ccnc(-c3ccc(OCCCF)cc3)n2)cc1,n,n,n,n,7.94µM,n,n
Cc1cc(Cl)ccc1Oc1nc(-c2ccc(F)cc2)ccc1C#N,n,n,n,n,n,n,u
CC(C)c1ccc2cc(C(=O)N(C)Cc3ccco3)[nH]c2c1,x,x,x,x,x,n,x
COc1ccc(Nc2cc(C(=O)NC3CCCC3)c3ccccc3n2)cc1,x,n,x,x,n,u,n
O=C(CNC(=O)c1cccc(F)c1)NC1CC1,n,n,n,n,3.55µM,n,n
Cc1c2c(nc3c(C(=O)NC4CCCC4)cnn13)CCCC2,n,n,n,n,7.08µM,n,21.7µM
